Experimental data reported in the supplement of paper PMC13380429.

Test system: Vero E6 infected with SARS-CoV-2
Experiment: inhibition of SARS-CoV-2 cytopathic effect; higher = more antiviral protection, active = above 15
Details: 48 h

Measured: inhibition of SARS-CoV-2 cytopathic effect

[Cl][Ru-]([Cl])([Cl])[Cl].[Na+].c1ccc2[nH]ncc2c1.c1ccc2[nH]ncc2c1
inactive: 1 nM 2.72% | 8.33 nM 0.03% | 100 nM 1.2% | 833.33 nM 5.02%
active: 10000 nM 18%

CCCC[C@H](NC(=O)[C@@H]1[C@@H]2[C@H](CN1C(=O)[C@@H](NC(=O)NC1(CS(=O)(=O)C(C)(C)C)CCCCC1)C(C)(C)C)C2(C)C)C(=O)C(=O)NC1CC1 [narlaprevir]
inactive: 1 nM 0.96% | 8.33 nM 1.32% | 100 nM 0.06% | 833.33 nM 3.2% | 10000 nM 0.24%

CCC(=O)O[C@@H]1CC(=O)O[C@H](C)C/C=C/C=C/[C@H](O)[C@H](C)C[C@H](CC=O)[C@H](O[C@@H]2O[C@H](C)[C@@H](O[C@H]3C[C@@](C)(O)[C@@H](OC(=O)CC)[C@H](C)O3)[C@H](N(C)C)[C@H]2O)[C@H]1OC [midecamycin]
inactive: 1 nM -1.27% | 8.33 nM -3.06% | 100 nM -2.36% | 833.33 nM -0.5% | 10000 nM -0.33%

C=CCSCC1Nc2cc(Cl)c(S(N)(=O)=O)cc2S(=O)(=O)N1 (stereo not given) [althiazide]
inactive: 1 nM 0.54% | 8.33 nM 0.99% | 100 nM -0.07% | 833.33 nM -0.46% | 10000 nM 0.04%

CCCCCCCCC(=O)N[C@H](CN1CCCC1)[C@H](O)c1ccc2c(c1)OCCO2
inactive: 1 nM 3.01% | 8.33 nM 0.25% | 100 nM 2.54% | 833.33 nM 1.06% | 10000 nM 9.9%

NC(N)=O [urea]
inactive: 1 nM -3.97% | 8.33 nM -3.63% | 100 nM -2.79% | 833.33 nM -2.47% | 10000 nM -3.31%

CCCCN1CCC(CCC(=O)c2cc(Cl)c(N)cc2OC)CC1
inactive: 1 nM -0.14% | 8.33 nM -0.19% | 100 nM -0.31% | 833.33 nM -1.87% | 10000 nM -3.77%

CC(C)/N=c1\cc2n(-c3ccc(Cl)cc3)c3ccccc3nc-2cc1Nc1ccc(Cl)cc1 [clofazimine]
inactive: 1 nM -2.49% | 8.33 nM 0.21% | 100 nM -2.66% | 833.33 nM 6.27% | 10000 nM -0.63%

Clc1ccc(N/N=C(\c2ccccc2)c2ccccn2)nc1
inactive: 1 nM -0.45% | 8.33 nM -0.79% | 100 nM -1.98% | 833.33 nM 9.6%
active: 10000 nM 16.5%

Cc1ccc2c(N3CCN(CCc4cccc(N5CCNC5=O)c4)CC3)cccc2n1
inactive: 1 nM -2.94% | 8.33 nM -3.04% | 100 nM -3.97% | 833.33 nM 1.55% | 10000 nM 1.48%

C[N+]12CCCCC1CCC(=C(c1cccs1)c1cccs1)C2 (stereo not given) [tiquizium]
inactive: 1 nM -3.91% | 8.33 nM -0.22% | 100 nM 2.71% | 833.33 nM -2.14% | 10000 nM -3.03%

Cc1c(Cl)cccc1Nc1ccccc1C(=O)O [tolfenamic-acid]
inactive: 1 nM -1.57% | 8.33 nM -0.57% | 100 nM 1.25% | 833.33 nM 0.34% | 10000 nM -0.7%

O=C(O)c1cc(O)c(O)c(O)c1 [gallic-acid]
inactive: 1 nM -1.87% | 8.33 nM 0.61% | 100 nM 3.05% | 833.33 nM -1.88% | 10000 nM 6.6%

O=C(Nc1cc(C(F)(F)F)cc(C(F)(F)F)c1)c1cnc(Cl)nc1C(F)(F)F
inactive: 1 nM 0.53% | 8.33 nM -0.29% | 100 nM 0.4% | 833.33 nM -4.18% | 10000 nM -13.9%

CCN(CC)CCOC(=O)c1ccc(N)cc1 [procaine]
inactive: 1 nM -1.32% | 8.33 nM -0.89% | 100 nM -0.82% | 833.33 nM -1.72% | 10000 nM -0.17%

CC(C)OC(=O)C1=CN(C(=O)c2ccc(F)c(F)c2)CC(C)(C)c2c1[nH]c1ccccc21
inactive: 1 nM -2.29% | 8.33 nM -1.15% | 100 nM -3.38% | 833.33 nM -4.11% | 10000 nM -3.87%

N#Cc1ccc(N(Cc2ccc(Br)cc2)n2cnnc2)cc1
inactive: 1 nM 1.03% | 8.33 nM -0.63% | 100 nM 3.36% | 833.33 nM 2.99% | 10000 nM -2.52%

CNC(=O)c1cc(Oc2ccc(NC(=O)Nc3ccc(Cl)c(C(F)(F)F)c3)cc2)ccn1 [sorafenib]
inactive: 1 nM -0.83% | 8.33 nM 1.38% | 100 nM 2.59% | 833.33 nM 2.85%
active: 10000 nM 16.4%

COC(=O)[C@@]12OC[C@]34[C@H]([C@@H](O)[C@@H]1O)[C@@]1(C)CC(=O)C(O)=C(C)[C@@H]1C[C@H]3OC(=O)[C@H](OC(=O)/C=C(\C)C(C)C)[C@@H]24 [bruceantin]
inactive: 1 nM 1.48% | 8.33 nM 1.92% | 833.33 nM 4.61% | 10000 nM -16.1%
active: 100 nM 26.8%

O=C(O)c1cc2ccccc2s1
inactive: 1 nM -0.94% | 8.33 nM -1.01% | 100 nM -0.94% | 833.33 nM -0.45% | 10000 nM 0.62%
